aSyn rescue – inhibitors of alpha-synuclein toxicity in yeast | 0.14% of 370,000 active | Yeast expressing alpha-synuclein, growth rescue, BacTiter-Glo, 24 h | Potency, µM (series often up to 46.1 µM), inactives show at the highest dose growth rescue (activation), hits mostly activators; note: % of control where 0% means no effect; nearly all actives have a fitted effect of over 65% in size
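Rescue of yeast growth: cells expressing toxic alpha-synuclein, induced in galactose at OD600 0.02, incubated with compound 24 h at 30 C. ATP luminescence quantified growth; inhibitors of toxicity appear as activators.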
TDP-43 yeast inh – inhibitors of TDP-43 toxicity in yeast; AID 652104; Potency, µM (highest dose often 46.1 µM), inactives show at the top dose growth rescue (activation), most hits filed as activators; TDP-43 expressing yeast growth rescue, BacTiter-Glo, 24 h; 1.8% of 410,000 active; note: % of control where 0% means no effect; nearly all actives have a fitted effect of over 50% in size
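Growth rescue of TDP-43-toxic yeast measured as ATP luminescence (BacTiter-Glo). Cells grown to mid-log in raffinose, induced in galactose at OD600=0.02, exposed to compound 24 hr at 30 deg C.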
FUS suppressor – FUS proteinopathy suppression in yeast. AID 1347120. Potency, µM (doses to about 76.6 µM), usual class: activators. 0.24% of 390,000 active. S. cerevisiae FUS-expressing, growth rescue, OD600, 24 h;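 note: plate controls were DMSO vehicle for no effect and reference control for full effect; nearly all actives have a fitted effect of over 55% in size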
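Read-out: OD at 600 nm after 24hr at 30C, reporting rescue of FUS-induced yeast toxicity. Cells at OD 0.005 in galactose (2%) minimal medium; compounds tested in a dilution series; CP55940 titration from 92uM final as control.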
Abeta rescue – A-beta toxicity reversal in yeast | yeast expressing A-beta42, growth rescue, OD600, 48 h; response scale: 0% DMSO, 100% iron-clioquinol control | Potency, µM (titrated, usually from 46.1 µM), hits mostly activators | 0.063% of 410,000 active; note: nearly all actives have a fitted effect of over 55% in size
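Growth rescue measured by 600 nm absorbance after 48 h yeast culture at 30 C with compound. Values normalized between DMSO and an equimolar ferric chloride plus clioquinol control.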
* marks the source's active call; other numbers are inactive results; i = inactive; ? = inconclusive; . = no result given; [ ] = remark or other dose. Sampled rows, rich in hits. Any-hit rate of the full collection: about 2.1%. Calls come from the whole dose curve; as a rule, active = well fitted curve in the direction sought with a large enough effect; inconclusive = small, poorly fitted or top-dose-only effect, or another doubt; inactive = no such curve, though single readings can be large; an effect the other way counts as inactive or inconclusive. Potency is the fitted concentration of half-maximal effect.

SMILES	aSyn rescue	TDP-43 yeast inh	FUS suppressor	Abeta rescue
C=CC[C@@H](CC(=O)N[C@H](CO)Cc1ccccc1)C(=O)N[C@@H](COC(=O)[C@@H](CC=C)CC(=O)OC(C)(C)C)Cc1c[nH]c2ccccc12	0.7%	-6.2%	17.8µM*	i
COc1ccc(C(=O)O/N=C(\N)c2ccccn2)cc1	-52.9%	-0.6%	i	i
Cc1c(C(=O)Nc2ccc(N3CCOCC3)cc2)oc2ccccc12	-7.0%	7.94µM*	i	i
O=C(O)CCCCCn1c(SCC(=O)c2ccc(O)c(O)c2)nc2ccsc2c1=O	-1.0%	5.3%	.	i
CC(C)CC1C(=O)N(Cc2cn(Cc3ccco3)nn2)CCS(=O)(=O)N1Cc1ccc(-c2ccc(F)nc2)cc1 (stereo unspecified)	0.6%	23.7%	?	i
CCOC(=O)/C(=C\c1ccccc1)C(=O)c1cc(C(C)=O)c(Nc2ccccc2)s1	28.3%	-11.4%	i	i
COc1ccccc1CNC(=O)COc1ccccc1C	-1.0%	?	i	i
COc1ccc(C2=CC(=O)CC(c3ccc(OC)cc3)C2)cc1 (stereo unspecified)	13.8%	25.1µM*	i	i
Fc1ccc(Nc2ncnc3sc4c(c23)CCC4)cc1	31.6µM*	17.8µM*	i	i
Cc1ccc(C2=N/C(=C\c3ccc(F)cc3)C(=O)N2)cc1	13.7%	14.5%	i	i
CC1CCN(c2nc(-c3ccco3)c3c(c2C#N)CC(C)(C)OC3)CC1	3.7%	11.2µM*	i	i
COc1ccc(-c2cc(C(=O)N/N=C/C(C)=C\c3ccco3)[nH]n2)cc1	.	.	i	.
Cc1ccc(NC(=O)COC(=O)C2CCN(c3ccc(C(F)(F)F)cn3)CC2)cc1	2.2%	25.1µM*	i	?
O=C1CC(c2ccc3c(c2)OCO3)c2cc3c(cc2N1)OCO3 (stereo unspecified)	1.2%	17.5%	i	i
COc1ccc(-c2cc(C(F)F)n3ncc(C(=O)N4CCN(C(=O)c5ccco5)CC4)c3n2)cc1	-1.4%	20.7%	i	i
COc1ccccc1-c1nnc(-c2ccc(N3CCOCC3)cc2)o1	12.6%	12.6µM*	i	i
c1ccc(CSc2ccc(-c3cccnc3)nn2)nc1	-1.9%	8.0%	i	i
Cc1cc(C)cc(NC(=S)NC(=O)C2CC2)c1	-0.7%	11.2µM*	i	i
Cc1sc2ncnc(SCC(=O)NC(C)C(C)C)c2c1C (stereo unspecified)	6.0%	17.2%	i	i
Cc1c(C(=O)NCc2ccc(Cl)cc2)sc2nc3n(c(=O)c12)CCCC3	.	?	i	i
CN(C)/C=N/C(=S)Nc1ccc(F)cc1	-3.4%	7.6%	i	i
S=C(N/N=C/c1ccccc1)N1CCOCC1	-8.2%	22.4µM*	.	?
Cc1ccc(S(=O)(=O)NCC(=O)NNC(=O)c2ccccc2Cl)cc1C	-9.7%	-9.3%	i	i
COc1ccc(OC)c(C(=O)COC(=O)c2ccc([N+](=O)[O-])o2)c1	-36.6%	22.4µM*	i	i
Cc1ccccc1C(=O)Oc1ccc(Cl)cc1C(=S)N1CCOCC1	-9.3%	12.6µM*	i	i
SMILES	aSyn rescue	TDP-43 yeast inh	FUS suppressor	Abeta rescue
N/C(Cc1ccc([N+](=O)[O-])cc1)=N\OC(=O)c1ccccc1F	1.4%	11.2µM*	i	i
COCc1ccccc1C1=CC(=O)C[C@H](c2ccc(OC)cc2)C1	9.5%	11.2µM*	i	i
CCCCCn1c(=O)c2ccccc2n2c(CCl)nnc12	4.7%	15.8µM*	i	i
Cc1cc(OC(=O)c2ccccc2C(F)(F)F)c([N+](=O)[O-])c(=O)[nH]1	-4.2%	-3.4%	i	i
O=[N+]([O-])c1cc(/C=N/Nc2nc(N3CCCCC3)nc(N3CCCCC3)n2)ccc1O	-13.0%	22.4µM*	i	i
CCOC(=O)Cc1csc(NC(=O)Cc2ccccc2)n1	-5.1%	24.5%	i	i
CSc1nn(Cc2cccc(F)c2)c(N(C(C)=O)C(C)=O)c1S(=O)(=O)c1ccccc1	.	35.5µM*	i	i
COc1ccc(C(C)(O)c2nc(-c3ccc(OC)c(OC)c3)cs2)cc1 (stereo unspecified)	21.9%	?	i	i
COc1ccc(C(=O)COC(=O)c2cc(S(=O)(=O)N3CCCCC3)ccc2N2CCOCC2)c(OC)c1	2.8%	?	15.8µM*	i
O=C(CSCc1ccccc1)Nc1cccc(F)c1	3.3%	6.31µM*	i	i
Cc1ccc(CNc2ccc(N3C(=O)CC(C)C3=O)cc2[N+](=O)[O-])cc1 (stereo unspecified)	-2.3%	?	.	i
COc1ccc(CC(=O)OCC(=O)c2ccc(OC)cc2)cc1	1.9%	2.5%	i	i
Cc1ccc(C(=O)Nc2nc(C(C)(C)C)cs2)s1	-37.7%	14.1µM*	i	i
C/C(=N\NC(=O)C1CCCN(S(=O)(=O)c2ccccc2)C1)c1ccccn1 (stereo unspecified)	-2.9%	8.1%	i	i
Oc1ccc(Nc2ccc3ccccc3c2)cc1	-22.1%	22.4µM*	i	i
CCC(=O)c1ccc(OCc2ccccc2)c(OC)c1	10.0%	11.2µM*	i	i
CC1(C)Cc2c(sc3nnn(CC(=O)Nc4ccccc4)c(=O)c23)CO1	13.9%	15.0%	i	i
CC(C)NC(=S)Nc1ccc2nc3n(c(=O)c2c1)CCCCC3	0.1%	12.9%	.	i
O=C1C=C(c2cnc3ccccc3c2)C[C@@H](c2ccc3c(c2)OCO3)C1	6.0%	15.8µM*	i	i
COc1ccc(O)c(C(=O)c2cnn(-c3ccccc3)c2)c1	-8.3%	6.9%	i	i
COc1ccc(N2CCN(C(=O)c3ccc(N(C)S(=O)(=O)c4ccc(C)cc4)cc3)CC2)cc1	1.8%	12.6µM*	?	i
Cc1ccc(C(O)c2nc3ccccc3n2C(C)C)cc1 (stereo unspecified)	8.3%	9.9%	i	i
COc1ccc(C(=O)NNC(=O)C23CC4CC(CC(C4)C2)C3)c(OC)c1	-4.7%	23.8%	i	i
COc1cccc(CNc2nccn(-c3cc(C)cc(C)c3)c2=O)c1	.	17.8µM*	i	i
O=C(O)c1cccc(-c2csc(C(O)c3ccc(F)cc3)n2)c1 (stereo unspecified)	0.9%	10.6%	i	i
COc1cc(/C=C/C(=O)c2ccc(C)c([N+](=O)[O-])c2)cc(OC)c1O	-9.2%	1.8%	.	i
O=[N+]([O-])c1ccc(S(=O)(=O)Nc2ccncc2)cc1	2.1%	15.1%	i	i
COc1ccccc1-c1cc(C(=O)N2CCCc3ccccc32)no1	17.1%	?	i	i
O=C(CN1C(=O)CCSc2ccccc21)Nc1cccc(F)c1	6.4%	-9.7%	i	i
Cc1ccc(S(=O)(=O)NNC(=O)C(O)(c2ccccc2)c2ccccc2)cc1	9.8%	13.7%	.	i

Screening data: PubChem BioAssay, National Center for Advancing Translational Sciences (NCATS)
